Screening data from PubChem BioAssay.
KB-V1 MDR tox: KB-V1 MDR subline cytotoxicity; KB-V1 MDR cells viability, CellTiter-Glo, 72 h; Potency, µM (titrated, usually from 46.1 µM), most hits filed as cytotoxic; hit rate 3.4% among 400,000; further: on the % scale 0 is the no-effect control and ±100 the full control effect; nearly all actives have a fitted effect of over 60% in size
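Cytotoxicity toward P-gp-expressing KB-V1 cells was determined as loss of CellTiter-Glo luminescence after 72 h at 37 degrees C. Compounds were tested in quantitative HTS format across a concentration range, with curves fitted to normalized data.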
HT1080 IDH1KD tx: toxicity to HT-1080 IDH1 knockdown cells (counter line). HT-1080 IDH1 knockdown viability, ATP luminescence, 48 h. Potency, µM (top dose mostly 46.1 µM), for the others: top-dose activity, negative = toxicity, usual class: cytotoxic. hit rate 2% among 360,000. AID 686971;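 further: 0% = DMSO wells and -100% = cell-free medium wells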
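After a 2 h attachment period, IDH1KD HT-1080 cells took pin-transferred compound for 48 h at 37 °C; ATP-based luminescence after 10 min room-temperature reagent incubation reported viability.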
KB-3-1 cytotox: KB-3-1 parental cell cytotoxicity; KB-3-1 viability, CellTiter-Glo ATP luminescence, 72 h; Potency, µM (highest dose often 46.1 µM), most hits filed as cytotoxic; hit rate 1.4% among 400,000; AID 1347075; further: on the % scale 0 is the no-effect control and ±100 the full control effect; nearly all actives have a fitted effect of over 60% in size
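Parental KB-3-1 adenocarcinoma cells in phenol-red-free DMEM with 10% FBS were pin-treated with compounds at several concentrations, incubated 72 h at 37 °C, and viability read by CellTiter-Glo luminescence; concentration-effect curves were fitted after normalization.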
SW480 rereplic: inducers of DNA re-replication in SW480 colon cancer cells. SW480 DNA re-replication, Hoechst DNA content imaging, 48 h. Potency, µM (top dose mostly 46.1 µM), inactives show at the highest dose re-replication activation, hits mostly activators. hit rate 1.8% among 340,000. AID 624297; further: % of control where 0% means no effect; nearly all actives have a fitted effect of over 55% in size
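Image-based read-out: total Hoechst fluorescence of nuclei (405 nm excitation, 500-530 nm emission), with hits raising the fraction of high-intensity nuclei. SW480 colon cells incubated 48 hr with compounds at 37 C.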
HT1080-NT tox: kills 2HG-producing HT-1080-NT fibrosarcoma cells | HT-1080-NT fibrosarcoma viability, CellTiter-Glo ATP luminescence, 48 h | Potency, µM (series often up to 46.1 µM), for inactives: top-dose activity, negative = less viability, most hits filed as cytotoxic | hit rate 1.6% among 360,000;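 further: NT is the 2HG producing partner of a matched IDH1 knockdown line; 0% = DMSO-treated cells and -100% = media-only wells without cells; nearly all actives have a fitted effect of over 55% in size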
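HT-1080-NT; 750 cells/well; 5% FBS RPMI; 48 h compound, 37 degrees C; CellTiter-Glo luminescence; curve fitting and curve-class assignment.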
MCF10A rerep: inducers of DNA re-replication in MCF 10A breast cells. MCF 10A DNA re-replication, Hoechst nuclear intensity, 48 h. Potency, µM (top dose mostly 46.1 µM), for the others: at the top dose activity, positive = re-replication, usual class: activators. hit rate 2.9% among 350,000; further: % of control where 0% means no effect; nearly all actives have a fitted effect of over 50% in size
The depositor's hits bear a star; i = inactive; ? = inconclusive; nt = no result shown; [ ] = remark or other dose. A selection: hits, their analogues and other compounds. The true share with any hit is near 8%. The call rests on the fitted dose curve; in most records, active means well fitted curve in the direction sought with a large enough effect; inconclusive means small, poorly fitted or top-dose-only effect, or another doubt; inactive means no such curve, though single readings can be large; an effect the other way counts as inactive or inconclusive. Potency means the concentration at half of the fitted maximal effect.

SMILES | KB-V1 MDR tox | HT1080 IDH1KD tx | KB-3-1 cytotox | SW480 rereplic | HT1080-NT tox | MCF10A rerep
Cc1ccc(Cl)cc1NC(=O)c1cnn2c1NC(c1ccco1)CC2C(F)(F)F (stereo not drawn) | i | -14.1% | i | 27.7% | -19.2% | 24.4%
Cc1ccc(Nc2nc(-c3ccncc3)nc3ccccc23)cc1 | i | 1.3% | i | 55.3% | -10.2% | 9.2µM*
O=S(=O)(c1ccc(Oc2ccc(S(=O)(=O)N3CCOCC3)cc2)cc1)N1CCOCC1 | 14.6µM* | -2.5%[9.24 µM] | ? | -1.4% | -3.4% | 0.3%
Cc1ccc(N(CC(=O)Nc2ccc(Br)c(C)c2)S(=O)(=O)c2cccs2)cc1 | i | nt | i | nt | nt | nt
Cc1nc2ccccc2c(=O)n1/N=C/c1ccc(O)c(O)c1O | i | -0.9% | i | -8.1% | -1.3% | -4.7%
COc1ccc(-c2cc(CCCC(=O)NCCc3cc(OC)ccc3OC)no2)cc1 | 4.61µM* | -2.8% | ? | 1.0% | 0.3% | 7.1%
COc1ccc(OC)c2sc(NC(=O)c3ccc(S(=O)(=O)N4CCCC4)cc3)nc12 | i | nt | i | nt | nt | nt
Cc1cc(N/N=C/c2cccc(Br)c2)nc2ccccc12 | 20.6µM* | -0.3% | i | -17.2% | -0.5% | 2.1%
COc1cc2c(cc1NC(=O)COC(=O)[C@@H](NC(=O)c1ccccc1)C(C)C)oc1ccccc12 | 9.2µM* | -3.5% | i | -0.5% | -13.7% | 18.8%
Cc1ccc(C)c(NC(=O)CCc2nc3cccnc3n2Cc2cccs2)c1 | i | nt | i | nt | nt | nt
Oc1ccccc1C=NNc1nc2ccccc2s1 | i | 8.2µM* | ? | ? | 18.4µM* | -7.7%
CCOC(CCn1c(SCc2ccc([N+](=O)[O-])cc2)nc2ccccc2c1=O)OCC | 3.66µM* | -0.2% | i | -52.4% | -14.6% | -2.7%
Cc1c(C)n(Cc2ccc(F)cc2)c2ccc(C(=O)Nc3ccc(Cl)cc3)cc12 | i | nt | ? | nt | nt | nt
O=C(Nc1ccc2oc(-c3ccncc3)nc2c1)c1ccc([N+](=O)[O-])o1 | i | 16.4µM* | ? | 2.59µM* | 6.51µM* | 4.11µM*
CCOc1ccccc1N1CCN(c2ncnc3scc(-c4ccc(OC)cc4)c23)CC1 | ? | ? | 13µM* | ? | ? | ?
Cn1c(CNC(=O)CSc2n[nH]c(-c3ccccc3)n2)nc2ccccc21 | i | nt | i | nt | nt | nt
Cc1ccc2c(c1)nnn2C1CCN(CC(=O)N(c2ccccc2)c2ccccc2)CC1 | 9.2µM* | -3.9% | ? | -1.6% | -24.3% | 24.9%
CCN(Cc1nc2cc(Cl)ccc2c(=O)[nH]1)C(=O)c1ccc(C)c(NC(=O)c2ccco2)c1 | ? | 2.0% | i | 8.5% | -7.5% | ?
CCCCc1ccc(-n2nc3ccc(NC(=O)c4cc5ccccc5o4)cc3n2)cc1 | i | nt | i | nt | nt | nt
COc1ccc(S(=O)(=O)N(C)CC(=O)NCc2cccnc2)cc1OC | i | 2.6% | i | -4.7% | 3.0% | 23.1µM*
COc1ccc(-c2csc3ncnc(Nc4ccccc4)c23)cc1 | i | nt | i | nt | nt | nt
COc1ccc(-c2nc(N3CCC(C)CC3)[nH]c(=O)c2C#N)cc1 | ? | -20.6% | i | ? | 0.0% | 3.66µM*
CC(=O)N1N=C(c2ccncc2)CC1c1ccccc1O (stereo not drawn) | i | 6.0% | ? | -2.8% | 8.2% | 2.9%
C=C1C(=O)[C@]23C[C@H]1CCC2[C@@]1(C)C(C[C@@H]3O)[C@](C)(C(=O)OC)CC[C@@H]1O (stereo partly drawn) | i | 2.31µM* | 13µM* | nt | 2.31µM* | nt
COc1ccccc1NC(=O)N1c2ccccc2Sc2ccccc21 | i | nt | i | nt | nt | nt
SMILES | KB-V1 MDR tox | HT1080 IDH1KD tx | KB-3-1 cytotox | SW480 rereplic | HT1080-NT tox | MCF10A rerep
CCOc1ccc(C2c3c(oc4ccccc4c3=O)C(=O)N2Cc2ccc3c(c2)OCO3)cc1 (stereo not drawn) | i | nt | i | nt | nt | nt
Cc1nn2c(-c3ccncc3)nnc2c2ccccc12 | i | 11.9% | i | 5.9% | 13.2% | -17.0%
Cc1cc(OCCn2cc(C(=O)c3cccs3)c3ccccc32)ccc1Cl | i | nt | i | nt | nt | nt
CC(NC(=O)c1sc2ncccc2c1-n1cccc1)c1ccccc1 (stereo not drawn) | i | nt | i | nt | nt | nt
CCN1CCN(CCCNC(=O)c2ccc(/C=C3/Sc4ccccc4N(Cc4ccccc4F)C3=O)cc2)CC1 | i | 14.6µM* | ? | 16.4µM* | 18.4µM* | 14.6µM*
COc1ccc(CN(CCC(c2ccccc2)c2ccc(OC(C)C)cc2)C(=O)CCl)cc1OC (stereo not drawn) | 8.2µM* | 1.64µM* | 10.3µM* | 3.66µM* | 1.46µM* | 4.61µM*
Cc1nn(CCC(=O)NCc2cccc(Br)c2)c(=O)c2nn(-c3ccccc3)c(C)c12 | i | nt | i | nt | nt | nt
c1ccc(Nc2nc(-c3ccncc3)nc3ccccc23)cc1 | i | 12.8% | i | 3.0% | -5.1% | 17.4%
Cc1c(C(=O)Nc2ccccn2)oc2ccccc12 | 10.3µM* | ? | i | -2.0% | -8.0% | ?
O=C(c1ccccc1)N1N=C(c2ccccc2)CC1c1ccccc1O (stereo not drawn) | i | 25.9µM* | i | ? | 23.1µM* | ?
COc1cc(NC(=O)NCCn2nnc3cc(S(=O)(=O)N(C)C)ccc32)cc(OC)c1 | i | nt | i | nt | nt | nt
Cc1ccc(C(=O)/C=C/c2cn(CN3CCN(C)CC3)c3ccccc23)cc1 | i | ? | i | 18.4µM* | ? | 18.4µM*
O=c1ccc2ccccc2c2ccccc12 | ? | 5.8µM* | 8.2µM* | nt | 8.2µM* | nt
O=C(NC(c1ccc(Cl)cc1)c1cnccn1)C1CCN(Cc2ccc(Oc3ccccc3)cc2)CC1 (stereo not drawn) | ? | 16.4µM* | ? | nt | ? | nt
CCOc1cc(/C=N/NC(=O)c2nn(C)cc2Br)ccc1OCc1ccccc1 | 16.4µM* | 9.8% | i | -1.3% | -0.8% | 16.6%
COc1ccc(-c2[nH]n(-c3ccc([N+](=O)[O-])cc3)c(=O)c2C=NCc2ccc(F)cc2)cc1 | i | -5.0% | i | -79.9% | 6.8% | ?
CCCOc1ccc(CCc2n[nH]c(=S)n2Cc2ccccc2)cc1 | i | ? | i | 1.8% | ? | 20.6µM*
CCCC(=O)NC(c1ccc(N(C)C)cc1)c1ccc2cccnc2c1O (stereo not drawn) | i | ? | ? | ? | ? | ?
COc1ccccc1CNC(=O)c1cc(S(=O)(=O)N2CCN(c3ccccc3)CC2)ccc1Cl | 4.61µM* | -12.1% | i | 7.2% | -12.8% | -0.1%
O=C(CN(c1cccc(Br)c1)S(=O)(=O)c1ccccc1)N/N=C/c1cc([N+](=O)[O-])ccc1O | i | 14.6µM* | ? | ? | 7.31µM* | ?
COc1ccc(-c2nc3c4c(ncn3n2)-c2ccccc2CC42CCCC2)cc1 | i | 12.0% | i | -1.3% | ? | 8.7%
